Test systems include SNB-75 CNS; SNB-19 CNS; U251 CNS; PC-3 prostate; SK-MEL-5 melanoma; UACC-62 melanoma; LOX IMVI melanoma; SK-MEL-28 melanoma; SK-MEL-2 melanoma; SN12C renal; UO-31 renal; TK-10 renal; ACHN renal; CAKI-1 renal; A498 renal; CCRF-CEM leukemia; MOLT-4 leukemia; SR leukemia; EKVX NSCLC.
Common to all, as to assay: NCI-60 one-dose screen, 48 h (100 = growth as untreated, 0 = no growth, -100 = all killed)
Holding throughout (settings): 10 µM unless noted

For 9 compounds, growth results are on record in PubChem BioAssay (NCI).

Compounds without any hit were thinned out: in the full panel of roughly 83,000, 20% have a hit.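 How to read the values: 0–100, growth inhibition (40 = 60% inhibited); 0, no net growth; -100 to 0, cell death (-40 = 40% of starting cells died; -100 = all dead).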 A number with no mark means an inactive call. Activity calls are given as the source filed them. Rule for the calls: active = growth percent below 10; inactive = the rest.

With `COc1cc(/C=C2\CCC/C(=C\c3ccc(OCC4CO4)c(OC)c3)C2=O)ccc1OCC1CO1` (stereo not drawn), the growth in the assay on SNB-75 CNS is 51.4%; in the assay with SNB-19 CNS it was 63.4%; in the assay on U251 CNS it was 12.7%; in the assay on PC-3 prostate, 50.7%; in the assay on SK-MEL-5 melanoma, 18.4%; in the assay with UACC-62 melanoma it was 3.6% (active). Besides, the growth in the assay with LOX IMVI melanoma was -59.9% (active); in the assay on SK-MEL-28 melanoma it was 14.8%; in the assay on SK-MEL-2 melanoma, 49.7%; with SN12C renal it was 23.8%; in the assay with UO-31 renal it was 47.6%; in the assay on TK-10 renal, 58.5%. Moreover, the growth in the assay with ACHN renal was 30.2%; in the assay on CAKI-1 renal, 72.2%; with A498 renal it was 63.9%; with CCRF-CEM leukemia, 1.96% (active); in the assay on MOLT-4 leukemia, -12.6% (active); in the assay with SR leukemia, -3.1% (active).

For the compound `CSc1nnc(C2=CC(=O)c3ccccc3C2=O)n1-c1ccccc1`, the growth is 74.8% in the assay with SNB-75 CNS; 91.5% with SNB-19 CNS; 76.5% with U251 CNS; 86.7% in the assay on PC-3 prostate; 84.1% with UACC-62 melanoma; 105% with SK-MEL-28 melanoma. The growth with SN12C renal was 104%; in the assay with UO-31 renal, 67.6%; in the assay with TK-10 renal it was 121%; in the assay with ACHN renal, 74.9%; in the assay with CAKI-1 renal it was 88.5%; in the assay on A498 renal it was 99.4%. Further, the growth in the assay on CCRF-CEM leukemia is 36.8%; with MOLT-4 leukemia it was 68.9%; in the assay on SR leukemia it was 70.2%.

Take `COC(=O)CCC1=C(C)/C(=C/c2[nH]c(-c3ccc[nH]3)cc2OC)N=C1C`: the growth in the assay with SNB-75 CNS is -32% (active); with SNB-19 CNS, 44.7%; in the assay on U251 CNS it was -1.49% (active); in the assay on SK-MEL-5 melanoma, -92% (active); in the assay with UACC-62 melanoma it was -49.6% (active); with LOX IMVI melanoma, -64.3% (active). Further, the growth in the assay with SK-MEL-28 melanoma was -0.539% (active); with EKVX NSCLC it was 46.4%; in the assay with SN12C renal, 34.8%; in the assay on UO-31 renal, -50.9% (active); with TK-10 renal it was 28.1%; in the assay on ACHN renal, 8.35% (active). The growth in the assay with CAKI-1 renal is 11.1%; in the assay on A498 renal, 66.8%; with CCRF-CEM leukemia, -23.6% (active); with MOLT-4 leukemia, -28.3% (active); with SR leukemia, -32.1% (active).

Consider `COc1ccc(-c2c(-c3cc(OC)c(OC)c(OC)c3)noc2N)cc1`, for which the growth in the assay on SNB-75 CNS is 52.7%; with SNB-19 CNS it was 38.7%; in the assay with U251 CNS it was 22.2%; with PC-3 prostate, 21.8%; with SK-MEL-5 melanoma, -60.7% (active); with UACC-62 melanoma it was 43.9%. Moreover, the growth in the assay with LOX IMVI melanoma is 17.6%; with SK-MEL-28 melanoma, 58.6%; with SK-MEL-2 melanoma it was 72.6%; with EKVX NSCLC, 45.9%; in the assay on SN12C renal it was 27.6%; with UO-31 renal it was 41.7%. In addition, the growth is 67.3% in the assay on TK-10 renal; 28.2% in the assay on CAKI-1 renal; 22.8% in the assay on A498 renal; 13% in the assay on MOLT-4 leukemia; 8.86% (active) in the assay with SR leukemia.

With `Cc1nn(-c2ccc(Cl)cc2)c2nc3c(nc12)C(=O)c1ccccc1-3`, the growth in the assay with SNB-75 CNS was 95.5%; in the assay with SNB-19 CNS, 87.2%; in the assay on U251 CNS, 47%; with SK-MEL-5 melanoma, 65.8%; with UACC-62 melanoma, 55.2%; in the assay with LOX IMVI melanoma, 51.2%. The growth is 28.4% in the assay on SK-MEL-28 melanoma; 79.7% with SK-MEL-2 melanoma; 49.6% with EKVX NSCLC; 78.8% with SN12C renal; 110% in the assay on UO-31 renal; 94.1% with TK-10 renal. For the same compound, the growth in the assay on ACHN renal was 65.1%; in the assay with CAKI-1 renal, 82.9%; in the assay on A498 renal, -3.2% (active).

On to `O=C1/C(=C/c2ccc([N+](=O)[O-])o2)Oc2ccc(Br)cc21`, for which the growth in the assay with SNB-75 CNS is 85.5%; with SNB-19 CNS, 105%; with U251 CNS it was 93.6%; with SK-MEL-5 melanoma, 82.5%; in the assay on UACC-62 melanoma, 34.8%; with LOX IMVI melanoma, 5.15% (active). Also, the growth in the assay on SK-MEL-28 melanoma was 70.8%; with SK-MEL-2 melanoma, 56.6%; with SN12C renal it was 40.3%; in the assay with UO-31 renal, -18.6% (active); in the assay with TK-10 renal, -28.5% (active); in the assay on ACHN renal, 1.25% (active). For the same compound, the growth was 74% with CAKI-1 renal; 113% in the assay on A498 renal; 66.2% with CCRF-CEM leukemia; 1.28% (active) in the assay on MOLT-4 leukemia; 8.8% (active) with SR leukemia.

Take `C[N+]1(CCC[N+]2(C)C[C@@H]3[C@H](C2)[C@@H]2C=C[C@H]3C2)CCOCC1` (stereo partly drawn): the growth with SNB-75 CNS is 103%; in the assay with SNB-19 CNS it was 107%; with U251 CNS, 109%; in the assay on SK-MEL-5 melanoma, 106%; with UACC-62 melanoma, 97.7%; in the assay on LOX IMVI melanoma, 96%. In addition, the growth with SK-MEL-28 melanoma is 109%; with EKVX NSCLC, 118%; with SN12C renal, 101%; in the assay with UO-31 renal it was 73.9%; with TK-10 renal it was 113%; with ACHN renal it was 90.9%. In addition, the growth is 101% in the assay on CAKI-1 renal; 103% in the assay with A498 renal; 110% in the assay on CCRF-CEM leukemia; 108% in the assay with MOLT-4 leukemia; 110% with SR leukemia.

With `O=[N+]([O-])c1ccc(N/N=C/c2c(O)ccc3ccccc23)nc1`, the growth is 69.3% with SNB-75 CNS; 62.7% in the assay with SNB-19 CNS; 35.8% in the assay with U251 CNS; 40% in the assay on SK-MEL-5 melanoma; 41.7% in the assay with UACC-62 melanoma; 21% with LOX IMVI melanoma. The growth in the assay on SK-MEL-28 melanoma is 64.8%; in the assay with EKVX NSCLC, 32.3%; in the assay with SN12C renal it was 49.4%; in the assay with UO-31 renal, 9.52% (active); in the assay on TK-10 renal, 47.3%; in the assay with ACHN renal, 15%. The figures for the growth in the assay on CAKI-1 renal, in the assay with A498 renal and in the assay on MOLT-4 leukemia were 6.36% (active), 111% and 10.5%, respectively.

Turning to `Cc1cc(C)c2c(c1)N1OC(C2)C[C@H]1/C=C/c1ccccc1` (stereo partly drawn), the growth in the assay with SNB-75 CNS is 109%; with SNB-19 CNS, 103%; in the assay on U251 CNS, 107%; with SK-MEL-5 melanoma, 93.7%; in the assay on UACC-62 melanoma, 88%; in the assay on LOX IMVI melanoma, 94.4%. The growth with SK-MEL-28 melanoma was 104%; with EKVX NSCLC, 90%; in the assay with SN12C renal, 92.2%; in the assay with UO-31 renal it was 79.1%; in the assay with TK-10 renal, 108%; in the assay with ACHN renal, 112%. In addition, the growth was 85.6% in the assay with CAKI-1 renal; 99.9% with A498 renal; 92.9% in the assay with CCRF-CEM leukemia; 77.7% in the assay with MOLT-4 leukemia; 83.2% in the assay on SR leukemia.
